# TWEAK Fn14 block: inhibitors of TWEAK-Fn14 interaction signaling. TWEAK-stimulated Fn14 reporter cells, luciferase luminescence, 8 h. inhibition, % at 10 µM. 360,000 compounds, 2% hits. AID 1159606; in the data active means inhibition above about 50%
# TROY signal inh: inhibitors of TROY-dependent NF-kB signaling. Q293 LMP1-TROYcd NF-kB luciferase reporter, 4 h. inhibition, % at 10 µM. 360,000 compounds, 0.98% hits. AID 1347056;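 active means compounds whose plate-normalised and pattern-corrected inhibition of the luciferase reporter signal at the single screening dose is 50% or more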
# CF NFkB block: blocks PAF-induced NF-kB reporter in cystic fibrosis cells; KKLEB NF-kB-GFP reporter, GFP fluorescence overnight; inhibition, % at 5 µM; 360,000 compounds, 0.86% hits;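 active means at least 50% inhibition at 5 µM, scaled per plate between neutral and stimulator controls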;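 further: PAF is a Pseudomonas aeruginosa culture filtrate used as stimulus; plate controls were PAF-stimulated DMSO wells for no effect and unstimulated DMSO wells for full effect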
# KKLEB cytotox: reduces viability of KKLEB cystic fibrosis airway cells | KKLEB CF airway cells viability, ATPlite luminescence, overnight; hits give low values; cells stimulated with P. aeruginosa culture filtrate | 360,000 compounds, 0.36% hits | AID 602141 | activity change (cytotoxicity), % at 5 µM;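 active means corrected activity change at or below -50% at 5 µM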
# EWS-Fli inh: inhibitors of EWS/Fli oncoprotein transcriptional activity | A673 NR0B1-luciferase reporter, viability-normalised | AID 651661 | 350,000 compounds, 0.67% hits | inhibition, % at 12.6 µM;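 active means mean inhibition of at least 50% after viability correction, with every replicate also passing that limit; inconclusive means mean reaches 50% but only one of two replicates passes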;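 further: firefly luciferase signal divided by Alamar Blue viability fluorescence both relative to DMSO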
# LGR2 antag: Drosophila LGR2 receptor signaling inhibition; HEK293 LGR2, CRE-luciferase, bursicon-stimulated, 4 h; inhibition, % at 9.99 µM; 380,000 compounds, 0.35% hits;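 active means drop in luminescence signal, shown as inhibition above about 50% in the replicate tests, limit read from the data, passing the limit was not always enough; inconclusive means probably only some replicates passing the limit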;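 further: agonist challenge used bursicon conditioned medium at about half maximal strength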
# Starred values were filed as active, the others as inactive; ? = inconclusive; / = no result shown. This is a sample that favours compounds with a hit; in the whole collection about 2.6% have one here.
SMILES,TWEAK Fn14 block,TROY signal inh,CF NFkB block,KKLEB cytotox,EWS-Fli inh,LGR2 antag
COc1cccc(/C=N/NC(=O)c2nc(-c3ccccc3)cc(-c3ccccc3)n2)c1O,51*,8,-4,-9,/,24
CCCc1ccc(C2C3=C(CC(C)(C)CC3=O)NC3=C2C(=O)c2ccccc23)cc1 (stereo unspecified),55*,22,-1,-10,18,-16
Cc1cc2nc3s/c(=C/c4ccc(-c5ccccc5C(=O)O)o4)c(=O)n3c2cc1C,14,3,-63,17,-1,-3
O=C(Nc1cc(C(F)(F)F)ccc1N1CCOCC1)c1cccc(F)c1,-1,-1,4,0,/,/
Cc1ccnc(NC(=O)c2cc3ccccc3oc2=O)c1,60*,-30,-24,-4,-67,-19
C[C@H](CO)N1C[C@H](C)[C@@H](CN(C)Cc2ccc(C(=O)Nc3ccccc3N)cc2)Oc2ccc(NS(=O)(=O)c3cn(C)cn3)cc2CC1=O,/,/,/,/,-4,-5
C[C@H](CO)N1C[C@H](C)[C@@H](CN(C)C(=O)Nc2ccc(C(F)(F)F)cc2)Oc2ccc(NC(=O)Cc3cn(C)c4ccccc34)cc2C1=O,/,/,/,/,-4,/
O=C(CSc1nccc(=O)[nH]1)Nc1cccc2ccccc12,50*,-12,-4,7,3,-5
O=C(Nc1ccc2c(c1)OCCO2)c1ccco1,61*,38,-2,-1,-14,8
N#CCCn1ccc(NC(=O)c2ccc(Cl)cc2)n1,67*,/,-4,20,/,/
COC(=O)C1=C(CN2CCCc3ccccc32)NC(=O)NC1c1ccc(F)cc1 (stereo unspecified),85*,64*,-29,-4,/,17
Cc1ccc(S(=O)(=O)NC(CC(C)C)C(=O)Oc2ccc3c4c(c(=O)oc3c2)CCC4)cc1 (stereo unspecified),34,69*,-11,14,7,21
COc1ccc(/C=N/NC(=O)c2ccn[nH]2)cc1COc1ccc([N+](=O)[O-])c(C)c1,18,2,2,2,-14,10
Oc1ccccc1CNc1ccc(Br)cn1,90*,-40,-11,-22,/,/
CCOC(=O)c1cnc2ccc(OCC)cc2c1NCc1ccccc1OC,72*,54*,4,-10,/,-8
O=[N+]([O-])c1ccc(S(=O)Cc2ccccc2)c([N+](=O)[O-])c1 (stereo unspecified),42,74*,86*,-20,36,60*
Cc1ccc(Cn2ncc3c(N4CCN(C)CC4)ncnc32)cc1,13,-9,6,-12,-9,3
O=C(Nc1ccc(S(=O)(=O)N2CCCCC2)cc1)C1CC(=O)N(Cc2ccccc2)C1 (stereo unspecified),10,3,2,-6,7,-23
Nc1[nH]c(C(=O)c2ccccc2)c(-c2cccc3ccccc23)c1C(=O)c1ccc(Br)cc1,/,/,/,/,5,11
O=C(Nc1ccon1)c1ccc2c(c1)OCO2,6,-18,-3,11,/,/
C[C@H](CO)N1C[C@H](C)[C@H](CN(C)C(=O)Nc2ccc(C(F)(F)F)cc2)OCCCC[C@H](C)Oc2ccc(NC(=O)CCC(F)(F)F)cc2C1=O,/,/,/,/,6,65*
CSc1ccc(C2NN=C(c3ccccc3)S2)cc1 (stereo unspecified),77*,51*,-11,-61*,44,84*
Cc1cc2ncn(-c3ncccc3[N+](=O)[O-])c2cc1C,-4,7,2,-13,58*,-14
CS(=O)(=O)N(CCc1ccccc1)CC(=O)NCc1ccco1,82*,/,-5,13,/,/
CN1CCCCN2[C@H](C1)[C@@H](c1ccc(Br)cc1)[C@@H]2CO,/,/,/,/,-4,1
SMILES,TWEAK Fn14 block,TROY signal inh,CF NFkB block,KKLEB cytotox,EWS-Fli inh,LGR2 antag
Cc1ccc(-c2c3c(nc4sc(C(N)=O)c(N)c24)CCCC3)o1,1,-1,45,-8,-4,-10
CS(=O)(=O)c1ccc(Cl)c(NC(=O)CSc2nc3ccccc3c(=O)n2CCCN2CCOCC2)c1,-1,18,0,-1,-5,11
COc1ccc(S(=O)(=O)N(C)C[C@H]2OCCCC[C@H](C)Oc3ccc(N(C)C)cc3C(=O)N([C@@H](C)CO)C[C@@H]2C)cc1,/,/,/,/,8,-2
O=C(Nc1cc(S(=O)(=O)Nc2ccc(Cl)cc2)ccc1O)c1ccc(S(=O)(=O)N2CCCCCC2)cc1,13,57*,-2,-1,12,8
C[C@@H]1CN([C@H](C)CO)C(=O)c2cccc(NS(=O)(=O)c3ccccc3)c2O[C@@H]1CN(C)Cc1ccc(Oc2ccccc2)cc1,/,/,/,/,-3,-16
Cc1ccccc1S(=O)(=O)N1CC[C@@H]2[C@@H](CO)Nc3ccc(-c4ccccc4)cc3[C@@H]21,/,/,/,/,17,15
CCCC#Cc1cnc2c(c1)C(=O)N([C@H](C)CO)C[C@@H](C)[C@H](CN(C)Cc1ccccc1F)O2,/,/,/,/,6,15
CCN=c1scc(-c2cccs2)n1/N=C/c1cc(OC)ccc1O,62*,34,-9,-4,/,-36
CC(C)Cn1c(N)c(S(=O)(=O)c2cccs2)c2nc3ccccc3nc21,41,67*,13,-10,/,/
CCCCNC1C(CC)C(CCC)C(C#N)(C#N)C1(C#N)C#N (stereo unspecified),56*,17,81*,-31,/,/
O=C(CCCc1c[nH]c2ccccc12)NCCc1c[nH]c2ccccc12,0,13,-18,0,/,2
Cc1ccc(-c2nc(S(=O)(=O)c3ccc(C)cc3)c(N3CCOCC3)o2)cc1,65*,14,7,-6,-1,-12
C[C@]12CCC(O)CC1=CCC1C2CC[C@]2(C)/C(=N\NC(N)=S)CCC12 (stereo partly specified),94*,15,40,2,-2,21
CC(=O)NNc1nc(-c2ccccc2)c2cc(Cl)ccc2n1,-3,-6,-26,-2,4,4
CC1=C(SCc2ccccc2)C(=O)c2ccccc2C1=O,88*,38,89*,-44,39,27
C[C@@]12CCC=C[C@H]1[C@H](c1ccc(/C=C/c3ccccc3)cc1F)N(Cc1ccccc1)C2=O,0,12,22,-9,22,-22
CCN1[C@H](C(=O)NCc2ccccc2)[C@@H](CO)[C@@H]2Cn3c(ccc(-c4ccccc4OC)c3=O)[C@@H]21,/,/,/,/,-7,-12
Cc1ccc2[nH]c3c(N4CCc5ccccc5C4)ncnc3c2c1,63*,32,-6,-2,/,/
COc1cccc(CNC(=O)C[C@@H]2CC[C@H](NS(=O)(=O)c3ccccc3OC)[C@@H](CO)O2)c1,/,/,/,/,2,13
Cc1noc(C)c1S(=O)(=O)Nc1ccc2c(c1)C(=O)N([C@H](C)CO)C[C@H](C)[C@@H](CN(C)CC1CCCCC1)OCCCC[C@@H](C)O2,/,/,/,/,-4,-7
O=[N+]([O-])c1ccccc1NC(=S)N/N=C/c1ccc(O)c(O)c1,66*,66*,-17,-5,-3,-41
Cc1cc(=O)oc2ccc(OC(=O)c3cccc(S(=O)(=O)N4CCOCC4)c3)cc12,101*,39,-2,0,/,17

# Screening data as filed in PubChem BioAssay.
